Data on 46 compounds can be found in ChEMBL document CHEMBL4808148, “HDAC6 screening dataset using tau-based substrate in an enzymatic assay yields selective inhibitors and activators” (2021).

The target in assay [1] is T1, Protein deacetylase HDAC6 (Homo sapiens) (UniProt Q9UBN7).
T1 sequence (whole entry): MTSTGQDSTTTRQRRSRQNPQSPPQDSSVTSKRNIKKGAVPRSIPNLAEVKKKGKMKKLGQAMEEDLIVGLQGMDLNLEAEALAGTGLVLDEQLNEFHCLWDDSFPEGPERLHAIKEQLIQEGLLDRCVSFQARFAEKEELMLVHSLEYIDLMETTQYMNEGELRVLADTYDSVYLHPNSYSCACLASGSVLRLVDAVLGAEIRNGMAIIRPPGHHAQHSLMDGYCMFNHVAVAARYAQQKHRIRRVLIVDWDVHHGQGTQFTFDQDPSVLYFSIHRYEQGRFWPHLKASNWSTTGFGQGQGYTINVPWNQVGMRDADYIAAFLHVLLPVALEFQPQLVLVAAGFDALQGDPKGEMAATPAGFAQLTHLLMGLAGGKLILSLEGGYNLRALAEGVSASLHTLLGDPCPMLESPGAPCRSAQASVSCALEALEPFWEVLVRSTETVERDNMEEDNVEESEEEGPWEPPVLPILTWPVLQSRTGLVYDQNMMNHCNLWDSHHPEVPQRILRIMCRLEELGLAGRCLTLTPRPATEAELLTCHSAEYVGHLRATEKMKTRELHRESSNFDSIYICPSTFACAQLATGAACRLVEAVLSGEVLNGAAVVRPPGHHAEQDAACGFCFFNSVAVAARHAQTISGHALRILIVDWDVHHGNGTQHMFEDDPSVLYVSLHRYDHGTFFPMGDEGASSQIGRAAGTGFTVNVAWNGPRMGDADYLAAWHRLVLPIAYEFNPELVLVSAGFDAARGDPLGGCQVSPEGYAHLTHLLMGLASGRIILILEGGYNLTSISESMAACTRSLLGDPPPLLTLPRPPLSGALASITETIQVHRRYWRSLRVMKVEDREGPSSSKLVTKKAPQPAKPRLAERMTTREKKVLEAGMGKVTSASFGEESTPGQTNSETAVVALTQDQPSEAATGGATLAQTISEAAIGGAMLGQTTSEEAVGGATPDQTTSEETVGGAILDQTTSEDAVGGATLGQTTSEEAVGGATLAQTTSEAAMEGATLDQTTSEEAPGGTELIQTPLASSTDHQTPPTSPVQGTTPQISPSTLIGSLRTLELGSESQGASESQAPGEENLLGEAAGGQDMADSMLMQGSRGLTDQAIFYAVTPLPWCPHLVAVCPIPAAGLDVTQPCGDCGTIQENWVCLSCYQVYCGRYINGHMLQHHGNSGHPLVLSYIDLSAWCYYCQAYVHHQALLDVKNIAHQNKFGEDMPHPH
Conditions: at 10 µM.

In assay [2] the target is Protein deacetylase HDAC6 (Homo sapiens) (UniProt Q9UBN7). The following applies: at 10 µM. This is another data set of the same source.

The whole screen tested about 5,600 compounds, of which about 390 (7%) showed an effect of 50% or more. Shown is part of a subset that was picked to be rich in strong results. Starred links: 1 amine or outer side, 2 acyl side, 3 side chain; linkers in the order of their positions; H or OH if unused. Positions of bridges follow the written chain, without caps; N, C: chain ends. Non-standard residues stand in square brackets, D forms with d. Residues, ends and D or L forms follow the SMILES beside them. Chains are numbered I, II in the order given. Actinocin(9to1) = Cc1c2oc3c(C)ccc(C(=O)[*:1])c3nc-2c(C(=O)[*:2])c(N)c1=O; NMeV = CN[C@H](C(=O)O)C(C)C; Sar = CNCC(=O)O

As usually defined, the inhibition is the relative decrease from the control value, in per cent. For `CCOC(=O)c1ccc(N)cc1`, the inhibition in assay [1] amounted to 16.9%.
Still for that read-out and setting: as for `C[C@@H](CN1CCC(n2c(=O)[nH]c3cc(Cl)ccc32)CC1)NC(=O)c1ccc2ccccc2c1`, the figure is 8.37%; as for `CCC(=O)c1cc(-c2ccc(Cl)cc2)n(-c2ccc(S(N)(=O)=O)cc2)c1C`, 23.3%.
On the same count and under the same terms, the result for `CCN(CC)CCOC(=O)C1(c2ccccc2)CCCC1` reads 12.3%; that for `O=C(COc1ccc(C(=O)c2ccccc2)cc1)NC1CCN(Cc2ccccc2)CC1`, -4.58%; that for `CC(C)NC(=O)c1ccc(C#Cc2ccncc2)cn1`, -5.33%.
On to `COc1ccc2[nH]c(C(=O)c3ccccc3)cc2c1`, for which the inhibition in assay [1] stood at 109%.
Turning to `CCOC(=O)c1ccc(OCCC2CCN(c3ccc(C)nn3)CC2)cc1`, the inhibition in assay [1] came to 19.2%.
Take “CHLOROPHYLLIDECOPPER COMPLEX SODIUM SALT, CHEMBL5308389”: the inhibition in assay [2] amounted to 8.12%.
“Chlorophyllin (sodium copper salt), CHEMBL5308389”: the inhibition in assay [2] turned out to be 19.3%.
In the case of BISMUTH SUBSALICYLATE, CHEMBL1120, the inhibition in assay [2] was 12.2%.
For `Nc1nc(N)c2nc(-c3cccc(O)c3)cnc2n1`, the inhibition in assay [1] was found to be 88.7%.
On to `COc1ccncc1C(=O)NC(=O)Nc1ccc(-c2ccccc2)c(C(F)(F)F)c1`, for which, in assay [1], the inhibition came out at 9.55%.
As for `COC1CCN(c2cccc(-c3cc(NC(C)=O)nc(-n4nc(C)cc4C)n3)n2)CC1`, the inhibition in assay [1] is 20.5%.
On to `O=C(O)[C@H]1O[C@H](Oc2cc3oc(-c4ccccc4)cc(=O)c3c(O)c2O)[C@H](O)[C@@H](O)[C@@H]1O`, for which the inhibition in assay [1] was 61.7%.
Turning to `O=c1[nH]c(=O)n([C@H]2C[C@H](O)[C@@H](CO)O2)cc1F`, the inhibition in assay [1] was found to be 12.7%.
The same measure, in the same setting: as for `O=C(O)COc1ccc(C(=O)c2cccs2)c(Cl)c1Cl`, the figure is 19.9%; as for `COc1cccc(OC)c1-c1cc(C(=O)N[C@@H](CC(C)C)C(=O)O)nn1-c1ccnc2cc(Cl)ccc12`, 6.09%; as for `C[N+](C)(C)CC[N+]1(C)Cc2c(Cl)c(Cl)c(Cl)c(Cl)c2C1`, 10.9%.
On to `COc1ccccc1N1CCN(CCCCNC(=O)c2ccc(-c3ccc(C(C)=O)cc3)cc2)CC1`, for which the inhibition in assay [1] was found to be 1.38%.
`O=C(NCc1ccc2c(c1)OCO2)c1c(Cl)cccc1Cl`: in assay [1], the inhibition was 76.1%.
On the same count and under the same terms, the result for `N[C@H](Cc1c[nH]c2ccccc12)C(=O)O` reads 12%; that for `CC(=O)Nc1ccc(NC(=S)NC(=O)c2ccc(C(C)(C)C)cc2)cc1`, -1.57%.
Consider `Cc1c2oc3c(C)ccc(C(=O)N[C@@H]4C(=O)N[C@@H](C(C)C)C(=O)N5CCC[C@H]5C(=O)N(C)CC(=O)N(C)[C@@H](C(C)C)C(=O)O[C@@H]4C)c3nc-2c(C(=O)N[C@@H]2C(=O)N[C@@H](C(C)C)C(=O)N3CCC[C@H]3C(=O)N(C)CC(=O)N(C)[C@@H](C(C)C)C(=O)O[C@@H]2C)c(N)c1=O` (I: TVP[Sar][NMeV] / II: TVP[Sar][NMeV]; ester I:1-I:C, II:1-II:C; linker I:N-II:N via Actinocin(9to1)), for which the inhibition in assay [1] worked out at 21%.
Consider `NC(C(=O)O)c1cc(O)ccc1Cl` (stereo unspecified), for which the inhibition in assay [1] was 15.3%.
Consider `O=C(O)c1cc(O)c2c(c1)C(=O)c1cccc(O)c1C2=O`, for which the inhibition in assay [1] was found to be 24.6%.
Consider `c1ccc2c(Oc3nc(Nc4ccc(N5CCOCC5)cc4)c4ncn(C5CCCCC5)c4n3)cccc2c1`, for which the inhibition in assay [1] amounted to 2.11%.
On to `O=C1NC(c2cccc([N+](=O)[O-])c2)=CCN1c1ccccc1O`, for which the inhibition in assay [1] is 31.3%.
`O[C@@H]1[C@H](O)[C@@H](CCl)O[C@H]1n1cnc2c(NC3CC4CCC3C4)ncnc21` (mixture of isomers): the inhibition in assay [1] is 17.3%.
Same read-out and setting: the result for `CC(=O)[C@H]1CC[C@H]2[C@@H]3C[C@H](C)C4=CC(=O)CC[C@]4(C)[C@H]3[C@@H](O)C[C@]12C` reads 19.3%; that for `O=C(CN1CCN(C(=O)c2ccco2)CC1)Nc1cc(C(F)(F)F)ccc1Cl`, 18.3%.
Turning to `N=C(N)SCCc1ccc(OCc2ccc([N+](=O)[O-])cc2)cc1`, the inhibition in assay [1] was determined as 9.62%.
Regarding `CN1CCN(C2=Nc3ccccc3Sc3ccc(Cl)cc32)CC1`, the inhibition in assay [1] is 29.6%.
`CCCCC/N=c1/ccn(Cc2ccccc2)c2ccccc12`: the inhibition in assay [1] was -3.26%.
In the case of `CN(C)CCOc1cc(-c2cn[nH]c2)ccc1NC(=O)C1COc2ccccc2O1` (stereo unspecified), the inhibition in assay [1] worked out at 55.4%.
Turning to `CCCCC(=O)NCCc1c(Cc2ccccc2)[nH]c2ccccc12`, the inhibition in assay [1] came to -8.08%.
Consider `CCCC(=O)O[C@]1(C(=O)CO)CCC2[C@@H]3CCC4=CC(=O)CC[C@]4(C)C3[C@@H](O)C[C@@]21C` (stereo partly specified), for which the inhibition in assay [1] was 13.5%.
For the compound `Cc1cccc(C#Cc2ccccc2)n1`, the inhibition in assay [1] was 101%.
For the compound `O=C1CC2(CCCC2)CC(=O)N1CCCCNCC1COc2ccccc2O1` (stereo unspecified), the inhibition in assay [1] amounted to 18.1%.
The same measure, in the same setting: the result for `CC(C)C[C@H](N)C(=O)O` reads 5.48%; that for `CC(C(=O)O)c1ccc(C(=O)c2ccccc2)s1` (stereo unspecified), 41.6%; that for `O=C(/C=C/c1cccc(S(=O)(=O)Nc2ccccc2)c1)NO`, 102%.
For `CCOC(=O)c1c(O)nc2cccc3c2c1-c1ccccc1C3=O`, in assay [1], the inhibition is 41.8%.
Take `NS(=O)(=O)c1cc2c(cc1Cl)N=C(CSCc1ccccc1)NS2(=O)=O`: in assay [1], the inhibition is 78.4%.
Regarding `COc1cccc(OC)c1OCCNCC1COc2ccccc2O1` (stereo unspecified), in assay [1], the inhibition turned out to be -6.9%.
On the same count and under the same terms, as for `O=C1NC(=O)/C(=C/c2ccc3c(c2)OC(F)(F)O3)S1`, the figure is 0.87%.
